The list shows a part of the results. Values without a mark were called inactive. Active and inactive are the calls of the source.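 How the source made its calls: active means mean protection from necroptosis of at least 50% over duplicate tests; inactive means mean protection below 50%.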
experiment: inhibitors of zVAD-triggered necroptosis in L929, confirmation, L929 cells, duplicate runs (AID 463117); details: L929 zVAD-induced necroptosis rescue, ATP luminescence, 24 h; at 10 µM; active compounds read high;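 further: 0% = cells with zVAD alone and 100% = vehicle cells without zVAD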

| SMILES | activation (protection from necroptosis) |
| --- | --- |
| CCN(CC)S(=O)(=O)c1ccc(NC(=O)c2cccnc2Cl)c(NC(=O)c2cccnc2Cl)c1 | 2.93% |
| C[C@@H]1C[C@@H]2O[C@H]2/C=C\C=C\C(=O)Cc2c(Cl)c(O)cc(O)c2C(=O)O1 | 76.5% (active) |
| COc1cc(/C=N/Nc2nc3ccccc3s2)ccc1O | 75.3% (active) |
| CCn1c(SCCC(C)C)nnc1-c1c[nH]c2ccccc12 | 2.15% |
| Cc1ccccc1NC(=O)CSC1=NCCN1 | 7.19% |
| Cc1[nH]c(=O)c(C(=O)/C=C/c2ccccc2)c2c1CCCC2 | 1.29% |
| CC(=O)c1ccc(S(=O)(=O)N2CCN(C(=O)/C=C/c3ccc4ccccc4n3)CC2)cc1 | 2.81% |
| Cc1csc(NC(=O)NC2(C(F)(F)F)Oc3ccccc3O2)n1 | 1.61% |
| CC(=O)c1cc(C#N)c(SCC(=O)Nc2nccs2)nc1C | 0.793% |
| COc1ccc(N=Cc2c(O)[nH]c3ccccc23)cc1OC | 76% (active) |
| Cc1cccc(NC(=O)Nc2ccc3c(c2)OCO3)n1 | -0.556% |
| CCOC(=O)N1CCN(C(=O)CNC(=O)Cc2ccc(Cl)cc2)CC1 | 34.3% |
| Oc1ccc(/C=N/Nc2ccc(C(F)(F)F)cn2)cc1O | 83.8% (active) |
| COc1ccc(-n2cnc3cc(NCc4ccco4)ccc32)cc1 | 52.9% (active) |
| COc1ccc(-c2csc(Nc3ccc(O)cc3)n2)cc1 | 30.2% |
| CC(=O)Nc1ccc(NC(=S)NC(=O)/C=C/c2ccccc2)cc1 | -0.0785% |
| Oc1ccc(-c2onc3ccc(Cl)cc23)cc1 | 11.4% |
| O=C(CSc1ccc([N+](=O)[O-])cn1)Nc1ccc(N2CCOCC2)c(Cl)c1 | 3.3% |

| SMILES | activation (protection from necroptosis) |
| --- | --- |
| COc1ccc(Nc2ncc(F)c(N3CCOCC3)n2)cc1 | 1.91% |
| Cc1cc(-n2cnc(-c3cn(C)nc3C)n2)no1 | 27.6% |
| Cn1ccc(NC(=O)Nc2ccc(Cl)cc2)n1 | 28.3% |
| COc1ccc(-n2cnc3cc(C(=O)NC4CCCC4)ccc32)cc1 | 62% (active) |
| COc1cc(N=Cc2c(O)[nH]c3ccccc23)cc(OC)c1OC | 72.9% (active) |
| CCOc1ccc(C(=O)Nc2nccs2)cc1[N+](=O)[O-] | 1.6% |
| Cc1ccc(NC(=O)COc2ccc(-n3ccnc3)cc2)cc1Cl | 62.3% (active) |
| Cc1cc(NC(=O)c2cnn3cccnc23)n(-c2ccccc2)n1 | 21.5% |
| Cc1ccc(NC(=O)NC2CCCCC2)cc1S(=O)(=O)N1CCOCC1 | 2.38% |
| CC1CCCCC1NC(=O)/C(C#N)=C/C=C/c1ccccc1[N+](=O)[O-] (stereo not given) | 4.07% |
| COc1ccc2nc(NC(=O)NC3CCCCC3)sc2c1 | 37.5% |
| O=C(COc1cccc(-n2cnnn2)c1)NCCC1=CCCCC1 | 36.6% |
| CC1CCCC(C)N1CCCNC(=O)c1cc2c(=O)n(C)c3ccccc3c2n1C (stereo not given) | 37.3% |
| CC(=O)Nc1cccc(-c2cnc3ccccc3n2)c1 | 1.04% |
| Cc1ccc(Nc2ccccc2N)cc1 | 5.52% |
| CCn1c(SCC(=O)Nc2nc3ccc(OC)cc3s2)nnc1-c1ccoc1C | 1.15% |
| OCCCNc1nccc(-c2cc(Nc3cccc(Cl)c3)ncn2)n1 | 102% (active) |

Source: PubChem BioAssay AID463117 (University of Pittsburgh Molecular Library Screening Center, 2010)
